From PubChem BioAssay (Tox21)
Activity calls are given as the source filed them. Where a call stands in place of a potency, no number is given. Calls follow the shape of the full dose curve.

Target: Acetylcholinesterase (Homo sapiens) (UniProt P22303)
Assay: Acetylcholinesterase (AChE) small molecule antagonists: enzyme-based qHTS assay (AID 1347397); also: nearly all actives have a fitted effect of over 55% in size
Details: Potency: AChE enzyme activity inhibition; outcome: AChE enzyme activity inhibition; series mostly up to 115 µM
Method in brief: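 Human recombinant acetylcholinesterase; substrate acetylthiocholine; thiocholine quantified with DTNB (colorimetric). Compound preincubation 30 min RT; reaction 10 min RT.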
Potency is read from the fitted curve at half-maximal effect.

Sequence of Acetylcholinesterase (Homo sapiens) (P22303 whole entry, looked up): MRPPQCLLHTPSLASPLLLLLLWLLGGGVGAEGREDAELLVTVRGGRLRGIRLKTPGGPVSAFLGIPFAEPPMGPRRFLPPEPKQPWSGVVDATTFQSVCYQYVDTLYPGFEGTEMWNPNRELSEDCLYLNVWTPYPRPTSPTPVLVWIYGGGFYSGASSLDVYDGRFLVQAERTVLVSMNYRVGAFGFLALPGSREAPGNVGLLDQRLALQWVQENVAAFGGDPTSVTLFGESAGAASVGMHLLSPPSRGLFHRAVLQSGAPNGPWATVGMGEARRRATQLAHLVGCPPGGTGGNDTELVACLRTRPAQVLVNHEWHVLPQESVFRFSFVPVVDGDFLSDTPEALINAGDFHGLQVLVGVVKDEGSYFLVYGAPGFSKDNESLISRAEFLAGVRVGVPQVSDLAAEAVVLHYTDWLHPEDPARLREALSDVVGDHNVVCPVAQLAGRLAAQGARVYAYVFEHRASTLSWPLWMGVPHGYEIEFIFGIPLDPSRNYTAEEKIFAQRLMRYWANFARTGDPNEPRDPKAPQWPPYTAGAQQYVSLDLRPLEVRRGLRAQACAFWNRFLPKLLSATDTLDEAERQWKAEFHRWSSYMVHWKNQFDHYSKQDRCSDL

Row | Compound | Potency | outcome
1 | CC(C)Oc1ccccc1O | inactive | –
2 | CCN(CC)S(=O)(=O)c1ccc(C(=O)O)cc1 | inactive | –
3 | COC(=O)C1CCC(C(=O)OC)CC1 (stereo not given) | inactive | –
4 | CN1Cc2cc(C(=O)N3CCC(C4CCNCC4)CC3)ccc2N[C@@H](CC(=O)O)C1=O | inactive | –
5 | COc1ccccc1OCC1CNC(=O)O1 (stereo not given) | inactive | –
6 | CCCCCCCCCC(=O)OC | inactive | –
7 | CC1C(C)(C)C2=C(C(=O)CCC2)C1(C)C (stereo not given) | inactive | –
8 | CCC(C)(O)CCC=C(C)C (stereo not given) | inactive | –
9 | CC1=C(C/C=C(\C)CCC[C@H](C)CCC[C@H](C)CCCC(C)C)C(=O)c2ccccc2C1=O | inactive | –
10 | O=C(O)c1cc(O)c(O)c(O)c1 | inactive | –
11 | Nc1ccc(C(=O)Nc2ccccc2N)cc1 | inactive | –
12 | SCCc1cnccn1 | inactive | –
13 | COc1ccc(S(=O)(=O)Nc2nnc(CC(C)C)s2)cc1 | inactive | –
14 | Oc1ccccc1C=NCc1ccccc1 | inactive | –
15 | O=C(COCCOCCOCC(=O)Nc1c(I)cc(I)c(C(=O)O)c1I)Nc1c(I)cc(I)c(C(=O)O)c1I | inactive | –
16 | CC[C@H](C)COC(=O)/C=C/c1ccc(N=Cc2ccc(OC)cc2)cc1 | inactive | –
17 | O=c1n(CCO)c(=O)n(CCO)c(=O)n1CCO | inactive | –
18 | Cc1ccc2c(c1)C(=O)c1ccccc1C2=O | inactive | –
19 | Cc1oc(-c2ccccc2)nc1CCOc1ccc(C[C@H](Nc2ccccc2C(=O)c2ccccc2)C(=O)O)cc1 | 56.4 µM (active) | –
20 | CNC(=O)c1c(I)c(NC(=O)CCCCC(=O)Nc2c(I)c(C(=O)O)c(I)c(C(=O)NC)c2I)c(I)c(C(=O)O)c1I | inactive | –

Row | Compound | Potency | outcome
21 | O=C(O)C(Cc1cc(I)c(O)c(I)c1)c1ccccc1 (stereo not given) | inactive | –
22 | C=C1C2CCC(C2)C1(C)C (stereo not given) | inactive | –
23 | CC(C)(C)c1cc(/C=C2\SC(=N)NC2=O)cc(C(C)(C)C)c1O | – | inactive
24 | CC(C)(C)C(=O)OCOC(=O)[C@@H]1N2C(=O)[C@@H](NC(=O)[C@H](N)c3ccccc3)[C@H]2SC1(C)C | inactive | –
25 | COc1ccc([N+](=O)[O-])cc1N | inactive | –
26 | COc1cc(NS(=O)(=O)c2ccc(N)cc2)ncn1 | inactive | –
27 | Cc1c(-c2cccnc2)c2ccccc2n1CCCCC(=O)O | inactive | –
28 | NC(=O)COCCN1CCN(C(c2ccccc2)c2ccc(Cl)cc2)CC1 (stereo not given) | inactive | –
29 | CC[C@H](C)[C@@H](C(=O)O)n1sc2ccccc2c1=O | inactive | –
30 | CCCCCCCC(=O)OCC | inactive | –
31 | O=C1[C@@H]2[C@H]3CC[C@H](C3)[C@@H]2C(=O)N1CCCCN1CCN(c2ncccn2)CC1 | inactive | –
32 | O=C1NC(=O)[C@@]2(CCOc3ccc(F)cc32)N1 | inactive | –
33 | CCCCCCCCCCCCOCCO | inactive | –
34 | CC1(C)[C@@H](O[C@H]2O[C@H](C(=O)O)[C@@H](O)[C@H](O)[C@H]2O[C@@H]2O[C@H](C(=O)O)[C@@H](O)[C@H](O)[C@H]2O)CC[C@]2(C)[C@H]3C(=O)C=C4[C@@H]5C[C@@](C)(C(=O)O)CC[C@]5(C)CC[C@@]4(C)[C@]3(C)CC[C@@H]12 | inactive | –
35 | O=C1c2c(O)cccc2Cc2cccc(O)c21 | inactive | –
36 | CC12CCC(CC1)C(C)(C)O2 | inactive | –
37 | O=c1cc[nH]c(=S)[nH]1 | inactive | –
38 | Cc1ncc(COP(=O)(O)O)c(C=O)c1O | inactive | –
39 | Cc1cc(O)c(C(C)(C)C)cc1Sc1cc(C(C)(C)C)c(O)cc1C | 28.2 µM (active) | –
40 | NC(=O)c1cn(Cc2c(F)cccc2F)nn1 | inactive | –
